Screening results (PubChem)
An excerpt weighted towards active compounds, which were near 3.9% of everything screened.
Anthrax LF prot – inhibitors of Bacillus anthracis lethal factor protease. P15917. multiplex microsphere protease cleavage assay, LF. inhibition, % at 10 µM. 360,000 compounds, 0.12% hits; further: plate controls were buffer without enzyme for full effect and enzyme alone for no effect
BoNT A protease – BoNT A light chain protease inhibition; multiplex microsphere protease substrate cleavage, flow cytometry; inhibition, % at 10 µM; AID 588499; 360,000 compounds, 0.17% hits; further: plate controls were buffer without enzyme for full effect and enzyme alone for no effect
BoNT-F LC inh – BoNT F light chain protease inhibition | Multiplex microsphere protease cleavage assay, flow cytometry | inhibition, % at 10 µM | 360,000 compounds, 0.22% hits | AID 588497; in the data active means inhibition above about 35%, passing the limit was not always enough; inconclusive means no clear call, values can overlap the other calls; further: plate controls were buffer without enzyme for full effect and enzyme alone for no effect
CCHF vOTU inh-1 – CCHFV vOTU protease inhibition | Pep-AMC fluorescence | inhibition, % at 11.5 µM | 370,000 compounds, 0.55% hits; in the data active means inhibition above about 30%; further: 0% = vehicle wells with enzyme and 100% = no enzyme wells
3CLpro inhibitor – SARS-CoV 3CLpro protease inhibition. 290,000 compounds, 0.14% hits. recombinant SARS-CoV 3CLpro, quenched FRET peptide cleavage. inhibition, % at 6 µM. AID 1706; in the data active means inhibition above about 12%
Bead autofluor – flagged as autofluorescent in microsphere protease counterscreen | compound autofluorescence counterscreen, microsphere flow cytometry; active compounds read high | fluorescence intensity (no concentration beside the values) | 360,000 compounds, 3.1% hits | AID 624483; in the data active means fluorescence intensity above about 16000; inconclusive means no clear call, values can overlap the other calls
CCHF vOTU inh-2 – confirmation of CCHF virus vOTU protease inhibitors; Recombinant CCHFV vOTU, Pep-AMC fluorescence; inhibition, % at 11.5 µM; shares compounds with CCHF vOTU inh-1; 1,900 compounds, 17% hits; in the data active means inhibition above about 30%
* marks the source's active call; other numbers are inactive results; ? = inconclusive; . = no result shown. Unless noted, no stated cut-off is given here; in the data, active means inhibition above about 30%; inconclusive means no clear call, values can overlap the other calls; inactive means below that.

SMILES	Anthrax LF prot	BoNT A protease	BoNT-F LC inh	CCHF vOTU inh-1	3CLpro inhibitor	Bead autofluor	CCHF vOTU inh-2
O=C1C=C(Nc2ccccc2C(=O)O)c2ccccc2C1=O	-2	1	-6	72*	5	4517	95*
CCCCCCCCCCOC(=O)Cn1c(COc2ccc(Cl)cc2)[n+](C)c2ccccc21	-23	1	?	46*	5	4183	56*
CC(C)(C)N(Cc1nc(-c2ccccc2)no1)C(=O)c1ccc2c(c1)OCO2	0	1	1	30*	4	4946	-9
CCn1c(COc2ccccc2)nnc1SCC(=O)Nc1cc(C)ccc1OC	-2	0	-12	5	6	10154	.
Cc1ccc(NS(=O)(=O)c2cccc3cccnc23)c(Cl)c1	-5	1	?	37*	2	3868	-4
O=C(c1ccco1)N1CCN(C(=O)c2ccc(CS(=O)c3ccc(Cl)cc3)o2)CC1 (stereo not drawn)	-2	-1	-5	39*	1	4513	-8
O=C1c2cccc(Cl)c2C(=O)c2c1cccc2N1CCCC1	-6	0	-14	71*	5	2837	-14
CCn1nc(NS(=O)(=O)c2ccccc2[N+](=O)[O-])c2cc3cccc(C)c3nc21	1	0	-8	32*	7	7341	5
COc1ccc(-c2csc(NC(=O)c3ccccc3NS(=O)(=O)c3ccc(F)c(F)c3)n2)cc1	-2	0	4	37*	7	4316	9
CCN(C(=O)COC(=O)c1[nH]c(=O)[nH]c(=O)c1N)c1ccccc1	-7	-2	-9	-11	3	5606	.
O=C1CC(N2CCN(c3ccccn3)CC2)C(=O)N1CC(c1ccccc1)c1ccccc1 (stereo not drawn)	-1	1	18	38*	-1	3140	-9
Oc1c(Br)cc(Br)cc1CNc1cccc2cccnc12	-8	4	?	116*	4	3875	12
CS(=O)(=O)N1CCN(c2ccc([N+](=O)[O-])c(N3CCOCC3)c2)CC1	.	.	.	13	1	.	.
O=c1c(O)c(-c2ccc(O)c(O)c2)oc2cc(O)cc(O)c12	-1	1	-3	32*	-1	5853	-6
COC(=O)C1=C(C)N(Cc2ccc(Cl)cc2)C(=S)NC1c1ccc(OC)cc1 (stereo not drawn)	.	.	.	4	.	.	.
CCOC(=O)CC[C@H]1CC[C@]2(CCCN(S(=O)(=O)c3ccccc3)C2)O1	.	.	.	-4	.	.	.
Cc1nc2ccccc2cc1C(=O)N/N=C/c1ccco1	-4	0	-8	-12	9	2561	.
CCOC(=O)C1CCN(C(=O)c2sc3ncn(CC(=O)N4CCCCC4)c(=O)c3c2C)CC1	-2	0	-3	-2	.	3889	.
CCC(CO)Oc1cc(NC(=O)c2cccc(C)c2)c2ncn(C(C)C)c2c1 (stereo not drawn)	2	1	13	-2	.	3029	.
CCC(C)C(CO)NCCCn1cnc2c(OC)ncnc21 (stereo not drawn)	2	0	-6	-1	.	3911	.
Cn1ncc(Br)c1C(=O)NC1C2CC3CC(C2)CC1C3 (stereo not drawn)	2	0	0	6	0	2545	.
CN(C)c1ccc(C=c2c3ccccc3n3c2cc(-c2ccccc2)[n+]3C)cc1	-26	9	-64	48*	.	4637	1
Cc1ccc(-n2c(SCC(=O)c3ccc(-c4ccccc4)cc3)nnc2-c2ccc(C(C)(C)C)cc2)cc1	.	.	.	6	.	.	.
OC(c1ccc(Cl)c(Cl)c1)c1ncc(-c2ccccc2C(F)(F)F)[nH]1 (stereo not drawn)	-8	0	-5	34*	.	4141	-10
Nc1c(N(Cc2ccco2)C(=O)c2ccccc2F)c(=O)[nH]c(=O)n1Cc1ccccc1	-5	1	-5	3	.	5473	.
SMILES	Anthrax LF prot	BoNT A protease	BoNT-F LC inh	CCHF vOTU inh-1	3CLpro inhibitor	Bead autofluor	CCHF vOTU inh-2
CC(=O)Nc1ccc(-c2noc(-c3csc([C@@H]4C[C@H](O)[C@@H](CO)O4)n3)n2)cc1	-2	0	-7	0	.	3897	.
CS(=O)(=O)NCCOc1ccc(S(=O)(=O)NCCOc2ccccc2)cc1	-7	-2	-6	5	2	4743	.
CNCC1(c2ccccc2)CCCC1	-3	0	8	9	1	3714	.
Cc1ccc(/C=N/n2c(-c3cccnc3)n[nH]c2=S)s1	3	1	1	34*	7	1954	-1
Cc1ccc(C(=O)N2CCCCC2)cc1S(=O)(=O)N1CCCCCC1	1	0	1	8	3	5688	.
Cc1noc(NS(=O)(=O)c2ccc(NS(=O)(=O)c3ccc(C(C)(C)C)cc3)cc2)c1C	-10	0	11	30*	.	4045	-15
